From PubChem BioAssay come the findings set out here.

Active and inactive are the calls of the source.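 The calls were made as follows, unless noted: active = compound raises GLP1 secretion from the human gut endocrine cells, with no numeric limit stated; inactive = the rest.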

Assay [1] is described as follows: Wnt pathway potentiators raising nuclear beta-catenin – imaging, WNT3A-conditioned medium, mouse C2C12, NPC library, primary screen (AID 1117326; in the data active = nuclear beta-catenin stimulation mostly above about 4.2%, no sharp cut-off; inactive = mostly below about 10%; also: reference of the scale not given here). The conditions noted are these: stronger effect = higher value.
Assay [2] is described as follows: stimulators of insulin release from INS-1E, primary screen, cell-based, 5 mM glucose, NPC library (AID 1117329;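 active = compound raises insulin release from rat beta cells at 5 mM glucose, no numeric limit stated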; also: reference of the scale not given here). As to conditions: rat INS-1E insulin secretion, at 10 µM, stronger effect = higher value.
Assay [3] is described as follows: growth inhibition of GSK3B-pretreated HCT116 cells – cell-based, CellTiter-Glo, 0.2 to 20 µM (AID 1117336;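 active = compounds lowering colon cancer cell viability after pretreatment blocking the GSK3B kinase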). As to conditions: HCT116 viability after GSK3B inhibitor, at 20 µM, stronger effect = higher value.
Assay [4] is described as follows: inhibition of endothelial tube formation, primary screen, imaging, VEGF stimulated, CD31 staining, tube area, NPC library (AID 1117340;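 active = compound that reduces growth-factor-driven endothelial tube area in a mixed cell culture, no cutoff stated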). The conditions noted are these: VEGF-stimulated ADSC/ECFC co-culture, at 10 µM, stronger effect = higher value.
Assay [5] can be described thus: GLP1 release stimulators, primary, NCI-H716, NPC library (AID 1117341). Also: reference of the scale not given here. The conditions noted are these: NCI-H716 cells, at 10 µM, stronger effect = higher value.
Assay [6] can be described thus: HCT116 colon cancer cell growth inhibition, primary screen, CellTiter-Glo luminescence, NPC library (AID 1117342;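 active = compounds that lower survival of HCT116 colon cancer cells in the luminescence readout, no numeric limit stated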). As to conditions: at 20 µM (top of the series).
Assay [7] is described as follows: reduced SW480 viability measured with CellTiter-Glo, NPC library, primary (AID 1117343;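 active = compounds that lower viability of the colon cancer cells in the luminescence readout, with no numeric limit stated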). The conditions noted are these: CellTiter-Glo luminescence; at 20 µM (top of the series) unless noted.
Assay [8] in a line: NPC library primary testing for decreased DLD-1 cell viability via CellTiter-Glo (AID 1117346;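 active = compounds that lower survival of DLD-1 colon cancer cells in the luminescence readout, no cutoff given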). The conditions noted are these: DLD-1 viability, CellTiter-Glo luminescence; at 20 µM (top of the series).
The nature of assay [9]: MELAS cybrid and Rieske KO viability enhancers – cell-based, MELAS cybrids, Rieske KO mouse fibroblasts, CellTiter-Glo, primary screen (AID 1508586;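 active = mean z-score across replicates of 1.96 or higher in either the MELAS or the Rieske mutant cell line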;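 also: z relative to plate mean and SD of compound and empty wells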). As to conditions: low glucose.
In assay [10] the target is NAD(+) hydrolase SARM1 (Homo sapiens) (UniProt Q6SZW1). The experiment in a line: blocking NAD cleavage by SARM1 SAM-TIR – cell lysate, NAD-Glo luminescence (AID 1508614;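 active = compound whose remaining NAD level is above about 45 nM, limit read from the data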;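 also: higher remaining NAD means stronger inhibition of SARM1 NADase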). As to conditions: SAM-TIR HEK293T lysate NADase, at 1 µM, stronger effect = higher value.
NAD(+) hydrolase SARM1 (Homo sapiens), sequence (Q6SZW1 whole entry, looked up): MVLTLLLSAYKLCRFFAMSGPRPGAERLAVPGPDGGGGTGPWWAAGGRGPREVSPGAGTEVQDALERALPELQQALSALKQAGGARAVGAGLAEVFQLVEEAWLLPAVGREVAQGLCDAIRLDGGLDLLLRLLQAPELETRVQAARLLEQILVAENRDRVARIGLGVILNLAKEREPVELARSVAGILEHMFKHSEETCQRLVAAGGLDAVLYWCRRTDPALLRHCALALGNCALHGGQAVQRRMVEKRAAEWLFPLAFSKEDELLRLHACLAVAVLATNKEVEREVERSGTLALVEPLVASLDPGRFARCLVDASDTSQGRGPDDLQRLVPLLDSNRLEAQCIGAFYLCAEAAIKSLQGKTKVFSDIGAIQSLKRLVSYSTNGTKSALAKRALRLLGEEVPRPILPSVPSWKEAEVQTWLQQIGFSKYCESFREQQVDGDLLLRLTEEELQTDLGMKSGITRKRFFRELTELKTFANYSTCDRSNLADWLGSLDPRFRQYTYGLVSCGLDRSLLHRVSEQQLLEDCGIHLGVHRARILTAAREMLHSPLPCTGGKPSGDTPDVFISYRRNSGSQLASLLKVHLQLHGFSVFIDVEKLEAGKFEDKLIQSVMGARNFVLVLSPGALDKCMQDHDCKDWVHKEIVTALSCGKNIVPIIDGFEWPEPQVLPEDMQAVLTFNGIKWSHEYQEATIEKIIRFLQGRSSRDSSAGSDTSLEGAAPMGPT
Assay [11] can be described thus: viability loss with induced miR-34 in A549 – imaging, A549 dox-inducible miR-34, nuclei and caspase counts, primary screen (AID 1347080;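 active = compounds whose cell count with miR-34 switched on is under 0.7 times the count with it off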). The conditions noted are these: A549 miR-34 inducible, Hoechst nuclei count, 48 h.
The nature of assay [12]: growth inhibition, single agent or in combination, cell-based, chromothripsis tumors, cisplatin or BGB combos (AID 1671449; in the data active = inhibition above about 80%;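 also: cells exposed for 96 hours; 0% = vehicle DMSO and 100% = killing by high DMSO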). As to conditions: LFS_MB_P medulloblastoma cells.
Assay [13] can be described thus: growth inhibition, single agent and combos, cell-based, chromothripsis tumors, cisplatin or BGB combos (AID 1671450; in the data active = inhibition above about 80%;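 also: cells exposed to compound for four days; 0% = vehicle DMSO and 100% = cell killing by high DMSO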). The conditions noted are these: HDN33 neuroblastoma cells, stronger effect = higher value.
A short description of assay [14]: growth inhibition, single agents and combos, ICB984, cell-based, cisplatin or BGB combos, synergistic combos for chromothripsis tumors (AID 1671451; call rule not given here;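 also: cells exposed for 96 hours before readout; 0% = vehicle DMSO and 100% = killing by high DMSO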). The conditions noted are these: ICB984 medulloblastoma cells, drug combinations, stronger effect = higher value.

For `NCCNCCNCCNCCN`, the nuclear beta-catenin stimulation is -1.7% (inactive) in [1] (at 10 µM) and -1.3% in [1] (stimulation, at 2 µM). In addition, the insulin secretion stimulation in [2] was 4.1% (inactive). The viability decrease in [3] is -0.2% (inactive). In assay [4], the tube area decrease is -4.2% (inactive). Besides, in assay [5], the GLP1 secretion stimulation is -2.1% (inactive). The inhibition of viability in assay [6] was 16% (inactive). Further, the viability decrease (inhibition) in assay [7] is 17.8% (inactive); in assay [8] it was 4.2% (inactive). Moreover, the z-score is -0.618 (inactive) in [9] (MELAS cybrid survival, CellTiter-Glo 48 h, stronger effect = higher value) and 0.462 in assay [9] (Rieske KO mouse fibroblast survival, CellTiter-Glo 72 h).

On to `CCCCCCCC(=O)OCC(COC(=O)CCCCCCC)OC(=O)CCCCCCC`, for which the nuclear beta-catenin stimulation was -0.5% (inactive) in assay [1] (at 10 µM) and -1.9% in assay [1] (stimulation, at 2 µM). Further, in [2], the insulin secretion stimulation was 0.2% (inactive). For the same compound, the GLP1 secretion stimulation in assay [5] is -5.4% (inactive).

`O=C1OC2(c3ccccc31)c1cc(I)c(O)c(I)c1Oc1c2cc(I)c(O)c1I`: the nuclear beta-catenin stimulation in assay [1] (at 10 µM) was 1.2% (inactive); in assay [1] (stimulation, at 2 µM), 1.9%. Also, the insulin secretion stimulation in [2] is 1.6% (inactive). For the same compound, the viability decrease in assay [3] was -45.8% (inactive). For the same compound, the tube area decrease in assay [4] was 12% (inactive). In addition, in assay [5], the GLP1 secretion stimulation was 24.3% (active). Further, the inhibition of viability in assay [6] is -2.6% (inactive). For the same compound, the values for the viability decrease (inhibition) in assay [7] and in assay [8] were 24.4% (inactive) and -14.4% (inactive), respectively. For the same compound, the remaining NAD in assay [10] was 10 nM (inactive).

With `C=CC(C)(O)CCC=C(C)CCC=C(C)C` (stereo unspecified), the nuclear beta-catenin stimulation is 2.7% (inactive) in assay [1] (at 10 µM) and -0.9% in [1] (stimulation, at 2 µM). In [2], the insulin secretion stimulation is -0.2% (inactive). Further, the GLP1 secretion stimulation in assay [5] was 9.7% (inactive).

As to `CCN(CC)C(=O)c1cccnc1`, the nuclear beta-catenin stimulation in assay [1] (at 10 µM) was 2.1% (inactive); in [1] (stimulation, at 2 µM), -1%. The insulin secretion stimulation in [2] is 1.2% (inactive). The viability decrease in assay [3] was 6.1% (inactive). The GLP1 secretion stimulation in assay [5] is 1.6% (inactive). For the same compound, in assay [6], the inhibition of viability was 14.5% (inactive). In addition, the viability decrease (inhibition) in assay [7] was -1.1% (inactive); in assay [8], 6.2% (inactive). The fold change in assay [11] (stronger effect = lower value, cell number ratio, induced over uninduced) is 0.953 (inactive); in [11] (measured here: relative caspase fold change +Dox/-Dox), 0.829. Moreover, the cell count was 8700 in [11] (measured here: total cells with miR-34 induction, stronger effect = lower value) and 9130 in assay [11] (measured here: total cells without miR-34 induction). Besides, the remaining NAD in [10] is 10 nM (inactive).

Turning to `Cc1ccc2nc(N)[nH]c(=O)c2c1Sc1ccncc1`, the nuclear beta-catenin stimulation was 63.4% (active) in assay [1] (at 10 µM) and 61.7% in assay [1] (stimulation, at 2 µM). Further, the insulin secretion stimulation in [2] was 1.1% (inactive). Besides, in [3], the viability decrease was 94.2% (active). Besides, the tube area decrease in assay [4] is 50.9% (active). The GLP1 secretion stimulation in assay [5] is 1.3% (inactive). Besides, the inhibition of viability in assay [6] is 81.5% (active). Besides, the viability decrease (inhibition) in assay [7] is 78.8% (active); in assay [8], 42.1% (inactive). The inhibition in assay [12] (at 0.5 µM, stronger effect = higher value) is 15.7% (inactive); in assay [12] (measured here: combination with BGB IC20, at 0.005 µM) it was -4.28%; in [12] (measured here: combination with BGB IC40, at 0.005 µM), -17.9%; in assay [12] (measured here: combination with BGB IC40, at 0.05 µM), -6.64%; in assay [12] (measured here: combination with cisplatin, at 0.5 µM, stronger effect = higher value), 12.2%; in [12] (measured here: combination with cisplatin, at 5 µM, stronger effect = higher value), -5.06%. For the same compound, the inhibition is 21.4% in assay [13] (BGB combo, at 5 µM); -26.6% (inactive) in assay [13] (at 0.5 µM); 28.1% in assay [13] (cisplatin combo, at 5 µM); -32.4% in assay [13] (measured here: with BGB IC20 combination, at 0.5 µM); -14.7% in assay [13] (measured here: with cisplatin IC20 combination, at 0.5 µM); 43.4% in assay [13] (single agent, at 5 µM). Moreover, the inhibition was -27.9% in [14] (BGB IC20 combo, at 0.005 µM); -29.4% in [14] (BGB IC40 combo, at 0.005 µM); -15.3% in [14] (BGB IC40 combo, at 0.05 µM); -23.3% (inactive) in [14] (at 0.5 µM); -21.2% in assay [14] (cisplatin combo, at 0.05 µM); -25.7% in assay [14] (cisplatin combo, at 0.5 µM). Moreover, the inhibition is -19.8% in assay [14] (cisplatin combo, at 5 µM) and -37.5% in assay [14] (measured here: 5 uM single agent, at 5 µM).
